Laboratory results reported in PubChem BioAssay (NCI).
About 83,000 compounds went through this panel and 20% of them were active in at least one assay; those are over-represented in the sample as a whole.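 For each line, cells grew in 96-well plates with the test compound present at a single concentration for 48 hours.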 Values without a mark were called inactive. Activity calls are given as the source filed them. The calls were made as follows: active = growth percent below 10; inactive = the rest.

Assays:
Experiment in all cases: NCI-60 one-dose screen, 48 h (100 = growth as untreated, 0 = no growth, -100 = all killed)
Settings in all cases: 10 µM unless noted
DU-145 prostate = system: DU-145 prostate
K-562 leukemia = system: K-562 leukemia
MALME-3M melanoma = system: MALME-3M melanoma
MDA-MB-231 breast = system: MDA-MB-231 breast
RXF 393 renal = system: RXF 393 renal
SF-268 CNS = system: SF-268 CNS
SF-295 CNS = system: SF-295 CNS
SF-539 CNS = system: SF-539 CNS
UACC-257 melanoma = system: UACC-257 melanoma
M14 melanoma = system: M14 melanoma
HCT-15 colon = system: HCT-15 colon
HT29 colon = system: HT29 colon
SNB-75 CNS = system: SNB-75 CNS
SNB-19 CNS = system: SNB-19 CNS
U251 CNS = system: U251 CNS
PC-3 prostate = system: PC-3 prostate
SK-MEL-5 melanoma = system: SK-MEL-5 melanoma
UACC-62 melanoma = system: UACC-62 melanoma
LOX IMVI melanoma = system: LOX IMVI melanoma
SK-MEL-28 melanoma = system: SK-MEL-28 melanoma

Row | Structure (SMILES) | growth (DU-145 prostate) | growth (K-562 leukemia) | growth (MALME-3M melanoma) | growth (MDA-MB-231 breast) | growth (RXF 393 renal) | growth (SF-268 CNS) | growth (SF-295 CNS) | growth (SF-539 CNS) | growth (UACC-257 melanoma) | growth (M14 melanoma) | growth (HCT-15 colon) | growth (HT29 colon) | growth (SNB-75 CNS) | growth (SNB-19 CNS) | growth (U251 CNS) | growth (PC-3 prostate) | growth (SK-MEL-5 melanoma) | growth (UACC-62 melanoma) | growth (LOX IMVI melanoma) | growth (SK-MEL-28 melanoma)
1 | C[C@]12CC[C@@H]3c4cc(OC(F)F)c(O)cc4CC[C@H]3[C@@H]1CC[C@@H]2OS(N)(=O)=O | 9.56% (active) | 14.1% | 27.1% | 50.9% | 19.1% | 58.3% | 12.8% | 5.62% (active) | 71.8% | 17.6% | 26.6% | 19.5% | -8.09% (active) | 51% | 30% | 26.7% | 0.18% (active) | 48% | 40.4% | 57.4%
2 | Oc1c(CN2CCCC2)cc(COCc2ccc(Br)cc2)c2cccnc12 | 22.7% | 8.51% (active) | -3.92% (active) | 5.06% (active) | 20% | 10.8% | 13% | -23.5% (active) | -29.5% (active) | -3.51% (active) | -39.6% (active) | 55% | 24.5% | 23.2% | -7.1% (active) | 14.4% | -15.1% (active) | -22.4% (active) | -14.1% (active) | 24.2%
3 | O=c1c2c3c(sc2n2c(-c4cc(-c5ccccc5)nn4-c4ccccc4)nnc2n1Cc1ccccc1)CCCC3 | 107% | 27.1% | 123% | 94.2% | 90% | 89.2% | 5.76% (active) | 112% | 106% | 92.4% | 91.3% | 88.6% | 92.3% | 89.6% | 70.3% | 69.1% | 129% | 103% | 92.9% | 111%
4 | CC(=O)n1c(-c2ccc(Cl)cc2)nc2c(c1=O)C(c1ccc(Cl)cc1)c1sc3c(Cl)cccc3c1O2 (stereo not given) | 2.09% (active) | -0.184% (active) | 51.8% | -28.8% (active) | -25.4% (active) | -0.0873% (active) | -20% (active) | -63.2% (active) | 21.3% | -39.3% (active) | -37.4% (active) | -52.4% (active) | -22% (active) | 14.2% | -37.7% (active) | 4.54% (active) | -17.7% (active) | 3.42% (active) | -33.8% (active) | 18%
5 | COc1ccc(C2CC(c3cccc(OC)c3)=NN2C(=O)c2cc(OC)c(OC)c(OC)c2)cc1 (stereo not given) | -24.7% (active) | 5.93% (active) | 37.7% | 33.6% | 23.4% | 41.4% | 7.64% (active) | -16% (active) | 65% | 16.5% | 30.9% | 14% | 22.3% | 28.5% | 35.5% | 25.7% | -3.53% (active) | 37.9% | 35.5% | 56.2%
6 | O=C(CCCCCCN1CC(=O)N2[C@@H](c3ccccc3Cl)c3[nH]c4ccccc4c3C[C@H]2C1=O)NO | 77.2% | 25.7% | 21.9% | 63.1% | 61.3% | 89.9% | 80.3% | 60% | 51.7% | 49.3% | 97.5% | 57.6% | -1.06% (active) | 71.8% | 60.1% | 61.8% | 46.9% | 34% | 14.7% | 43.8%
7 | O=C1c2cccc(NCCN=Cc3cc([N+](=O)[O-])ccc3O)c2C(=O)c2c(NCCN=Cc3cc([N+](=O)[O-])ccc3O)cccc21 | 67% | 28.6% | 85.1% | 58.9% | 74.5% | 40% | 73% | 70.8% | 104% | 102% | 82% | 37.1% | 65.9% | 50.4% | 44.5% | 50% | 92.1% | 90.2% | 58.6% | 102%
8 | Cc1cc(NCc2cc(Nc3ccnc4cc(Cl)ccc34)ccc2F)nc(N2CCCC2)n1 | 10.8% | -46.2% (active) | -65.6% (active) | -49.1% (active) | -65.5% (active) | -2.08% (active) | -84.4% (active) | -68.5% (active) | -17.8% (active) | -71.3% (active) | -60.7% (active) | -40.2% (active) | -87.3% (active) | 28.9% | -64.7% (active) | 17.5% | -94.2% (active) | -62.6% (active) | -92.8% (active) | -69.4% (active)
9 | COc1ccc(NC(=O)CSc2nc(C)c(C(C)=O)n2-c2ccc(Cl)cc2)cc1 | 116% | 109% | 96% | 59.7% | 94.5% | 102% | 93.3% | 96.2% | 101% | 97% | 78.4% | 84.2% | 84.7% | 90.9% | 105% | 96.3% | 93.7% | 70.2% | 91% | 91.7%
10 | COc1cccc(-c2nn(-c3ccccc3)cc2-c2ccnc(NCCCNC(=O)c3ccc(F)cc3)c2)c1 | 65.5% | 16.9% | 48.2% | 51.3% | 56.3% | 53.7% | 36.5% | 68.3% | 42.3% | 20.3% | 24.9% | 11.7% | 46.2% | 67.2% | 36.4% | 27.1% | 6.09% (active) | 40.1% | 55.7% | 58.7%
11 | N=C(N)c1ccc(-c2ccc(-c3cncc4ccccc34)s2)s1 | -90% (active) | -59.4% (active) | -59.1% (active) | -72.3% (active) | -74.9% (active) | -71.5% (active) | -81.3% (active) | -77.6% (active) | 123% | -76.8% (active) | -74.2% (active) | -77.1% (active) | -95.9% (active) | -54.8% (active) | -92.5% (active) | -80.8% (active) | -89.5% (active) | -64.5% (active) | -78.1% (active) | -69.7% (active)
12 | COc1cccc(-c2nn(-c3ccccc3)cc2-c2ccnc(NCCCNC(=O)Nc3ccc(Cl)c(Cl)c3)c2)c1 | 22.1% | -13.6% (active) | -27.1% (active) | -37.2% (active) | 9.74% (active) | 13.9% | -4.97% (active) | 1.74% (active) | -29.6% (active) | -52% (active) | 6.61% (active) | -36.4% (active) | 25.4% | 27.7% | -15.5% (active) | 6.51% (active) | -26.4% (active) | -29.7% (active) | -92.1% (active) | -29.2% (active)
13 | COc1cc(/C=C/C(=O)N2CCN(C(=O)c3cc(OC)c(OC)c(OC)c3)CC2)ccc1OCCCN1C(=O)c2cccc3cccc(c23)C1=O | 79.1% | 78.7% | 125% | 101% | 74.2% | 90.6% | 71.9% | 99.9% | 101% | 99.3% | 72% | 91.8% | 93.1% | 99.5% | 83.4% | 25.5% | 75.5% | 64.3% | 68.8% | 81.9%
14 | CCc1c2c(nc3ccc(OC(=O)OCc4ccc(B5OC(C)(C)C(C)(C)O5)cc4)cc13)-c1cc3c(c(=O)n1C2)COC(=O)[C@]3(O)CC | 4.84% (active) | 13.1% | -43.9% (active) | 17.4% | -64.7% (active) | -7.41% (active) | 0.0181% (active) | -62.9% (active) | -60% (active) | 4.15% (active) | 9.28% (active) | 24.8% | -21.5% (active) | 1.62% (active) | -57.2% (active) | 14.9% | -84.2% (active) | -80.8% (active) | -67.8% (active) | -0.304% (active)
15 | COc1ccc(C(=NN=C(N)N)c2ccc(OC)cc2)cc1 | 52.8% | 19.9% | 69.4% | 48.4% | -2.81% (active) | 47.1% | 48.5% | 57.7% | 43.6% | 18.3% | 69.1% | 15.4% | -5.63% (active) | 43.6% | 39.4% | 30.6% | 13.9% | 52.6% | 15.8% | 59%
